Source: PubChem
TLR4-MyD88 BLA – inhibitors of TLR4-MyD88 association in cells, primary screen, cell-based, HeLa CL3-4, BLA complementation, FRET ratio; AID 861, 2007; inhibition, % at 8.4 µM; 200,000 compounds, 0.18% hits; Toll-like receptor 4 (Homo sapiens) + Myeloid differentiation primary response protein …; HeLa CL3-4 TLR4/MyD88 BLA complementation; in the data active means inhibition above about 25%;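 further: 0% = vehicle and 100% = reference inhibitor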
ABHD5-PLIN5 inh – ABHD5-PLIN5 interaction inhibitors, primary screen, cell lysate, split luciferase complementation, luminescence; Perilipin-5 (Homo sapiens) + 1-acylglycerol-3-phosphate O-acyltransferase ABHD5 (Homo …; Split G. princeps luciferase complementation, 4 h; inhibition, % at 4 µM; 360,000 compounds, 0.78% hits; AID 602281, 2012;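 active means inhibition above the mean inhibition across every tested compound plus 3 SD, cut at about 22% in these data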;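 further: 0% = DMSO only wells and the 100% control is not disclosed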
PRMT1 inh – PRMT1 methyltransferase inhibitors, primary screen, biochemical, fluorescence polarization. Protein arginine N-methyltransferase 1 (Homo sapiens), Q99873. inhibition, % at 2.79 µM. AID 652257, 2013. recombinant PRMT1, activity-based probe fluorescence polarization. 370,000 compounds, 1.3% hits;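 active means inhibition above about 21% made by adding two undisclosed values, limit read from the data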
NOD2 RIPK2 PPI – NOD2-RIPK2 binding disruptors in cells, primary screen, fluorescence, CHO cells, BLA complementation. Receptor-interacting serine/threonine-protein kinase 2 (Homo sapiens), O43353. CCF4 ratio. inhibition, % at 4.98 µM. 360,000 compounds, 0.38% hits. AID 624267, 2012; in the data active means inhibition above about 21%;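 further: 0% = vehicle only and 100% = reference blocker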
TLR9-MyD88 block – inhibitors of TLR9-MyD88 association in cells, primary screen, cell-based, CHO, BLA complementation, fluorescence; Toll-like receptor 9 (Homo sapiens) + Myeloid differentiation primary response protein …; CCF4 FRET ratio; inhibition, % at 4.98 µM; 340,000 compounds, 0.21% hits; AID 504734, 2011;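 active means inhibition above the mean over all tested compounds plus 3 SD, cut at about 21% in these data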;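 further: 0% = DMSO only wells and 100% = clavulanate BLA inhibitor control wells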
Granule exo inh – LAMP-1 surface exposure blockers, TALL-104 cells – cell-based, flow cytometry, MLPCN library, primary screen; TALL-104 LAMP-1 surface exposure; cells stimulated with thapsigargin and PMA; inhibition, % at 10 µM; 360,000 compounds, 0.66% hits; AID 651702, 2012;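 active means inhibition above about 55%, limit read from the data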
PRMT1 inh conf – PRMT1 methyltransferase inhibitors, confirmation, biochemical, fluorescence polarization, triplicate | shares compounds with PRMT1 inh | recombinant His-PRMT1, activity-based probe fluorescence polarization | inhibition, % at 2.79 µM | 3,300 compounds, 42% hits | AID 687036, 2013;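 active means mean inhibition across replicates above the hit cutoff derived for the earlier primary screen, cut at about 22% in these data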
* marks the source's active call; other numbers are inactive results; nt = not tested or not shown. Most compounds without a hit are left out; they make up all but 2.6% or so of the library.

SMILES | TLR4-MyD88 BLA | ABHD5-PLIN5 inh | PRMT1 inh | NOD2 RIPK2 PPI | TLR9-MyD88 block | Granule exo inh | PRMT1 inh conf
Cc1cc2cc(CNC(=O)c3ccc(Br)o3)ccc2n1C | nt | 15 | 36* | -8 | -5 | -19 | 5
OCCn1c(CSc2nnc(-c3ccco3)n2-c2ccccc2)nc2ccc(Cl)cc21 | -7 | 7 | 39* | -4 | -7 | 2 | 34*
CCC(=O)Nc1cc(OC)c(NC(=S)Nc2ccccc2CC)cc1OC | nt | 13 | 47* | -5 | 5 | -6 | -3
CCOC(=O)C1CCCN(C2CC(=O)N(c3cccc(C(F)(F)F)c3)C2=O)C1 (stereo not given) | -7 | -1 | 26* | -5 | -5 | 4 | 25*
Cc1ccc(C(CC(=O)c2ccco2)SCCO)cc1 (stereo not given) | 5 | 11 | 28* | -5 | 10 | 1 | 32*
CC(=O)Nc1ccccc1OCC(=O)c1cc(C)n(Cc2cccs2)c1C | 10 | 7 | 1 | -6 | -20 | 7 | nt
CC(C)(C)c1csc(NC(=O)Cn2cnc3ccccc3c2=O)n1 | -10 | -12 | 29* | 8 | 3 | -1 | 0
CCC[C@H]1[C@@H](NC(=S)Nc2ccccc2Cl)CC[C@@]23CCCN2C(=O)CCC[C@@H]13 | nt | nt | 2 | nt | nt | nt | nt
CNc1ncnc2c1ncn2[C@H]1CN(CCN2CCOCC2)C[C@@H](CO)O1 | nt | -3 | -3 | -19 | nt | 0 | nt
Cc1ccc(C)c(S(=O)(=O)Nc2ccc3[nH]c(=O)[nH]c3c2)c1 | nt | 0 | 5 | -5 | -2 | -15 | nt
O=C(Cc1ccc(S(=O)(=O)N2CCOCC2)s1)Nc1nc2c(s1)CCCC2 | 3 | -14 | 29* | 1 | -5 | -1 | 4
Cc1ccc(N2C(=O)CC(Sc3ncccc3C(=O)O)C2=O)cc1 (stereo not given) | -3 | 0 | 1 | -4 | 5 | 8 | nt
O=C(NC1CCOCC1)C1CCC(=O)N(Cc2ccc(Cl)cc2)C1 (stereo not given) | nt | 11 | -1 | -1 | 4 | -2 | nt
O=C1c2ccccc2S(=O)(=O)c2cc(N3CCC4(CC3)OCCO4)ccc21 | nt | nt | 2 | nt | nt | nt | nt
Nc1ccc(-n2cc(-c3ccccc3)[nH]c2=S)cc1 | nt | -9 | 45* | 12 | -1 | 0 | 20
Cc1ccc(-n2c(CCC(=O)O)ccc2-c2cccs2)cc1C | 11 | 16 | 32* | -6 | -4 | 6 | 4
COc1cccc(/C=N/NC(=S)Nc2cccnc2)c1 | 3 | -2 | 3 | 7 | 8 | -2 | nt
COc1ccc(-c2csc(=Nc3ccccc3)n2CCO)cc1 | -13 | -8 | 59* | 7 | -4 | -1 | -6
C=CCN1C(=O)c2n[nH]c(C(C)C)c2C1c1ccc2c(c1)OCO2 (stereo not given) | nt | nt | 1 | nt | nt | nt | nt
Nc1ncnc(Sc2ccccc2)c1[N+](=O)[O-] | -14 | 5 | 12 | 2 | 6 | -2 | nt
Fc1ccc(-c2n[nH]c(=S)n2/N=C/c2c[nH]c3ccccc23)cc1 | -1 | -8 | 31* | -1 | -4 | -1 | 22*
CN1C/C(=C/c2ccncc2)C(=O)/C(=C/c2ccncc2)C1 | nt | 1 | 3 | -2 | 0 | -6 | nt
O=C(CSc1ccc(-c2ccco2)nn1)c1ccccc1 | 0 | 3 | 28* | 1 | -6 | 0 | 10
Cc1cccc(N2CCN(S(=O)(=O)c3c(C)[nH]c(=O)[nH]c3=O)CC2)c1C | -10 | 0 | -2 | 4 | 4 | 10 | nt
Cc1cccc(C)c1N1C(=O)CC(Sc2ccccc2N)C1=O (stereo not given) | nt | -3 | 16 | 8 | -3 | -1 | nt
SMILES | TLR4-MyD88 BLA | ABHD5-PLIN5 inh | PRMT1 inh | NOD2 RIPK2 PPI | TLR9-MyD88 block | Granule exo inh | PRMT1 inh conf
CCOc1ccccc1CN1CCN(Cc2c[nH]c3ccccc23)CC1CCO (stereo not given) | nt | 0 | 2 | -1 | -1 | 40 | nt
Cc1cc(SCC(=O)NC(=O)NCc2ccco2)nc2ccccc12 | 14 | 9 | 5 | 6 | -1 | 3 | nt
Cc1nc2scc(-c3ccccc3)c2c(=O)n1N=C1C=CC(=O)C=C1 | 7 | nt | 90* | nt | nt | nt | 94*
CCOC(=O)N(CC)OC(=O)Nc1ccc(Cl)cc1 | -5 | -1 | 6 | -12 | -2 | 0 | nt
c1ccc2c(c1)Nc1nccnc1S2 | -6 | -10 | 49* | 5 | 0 | 3 | 47*
Nc1nnc(SC2CC(=O)N(c3ccccc3)C2=O)s1 (stereo not given) | 2 | 6 | 75* | 2 | 0 | 21 | 73*
Cc1cc(C)c2c(=O)n(CC(=O)N3CCC(Cc4ccccc4)CC3)sc2n1 | 7 | nt | nt | nt | nt | nt | nt
C[C@@H]1CN([C@@H](C)CO)C(=O)CCCn2cc(nn2)CO[C@H]1CN(C)C(=O)Nc1ccc2c(c1)OCCO2 | nt | nt | 0 | nt | nt | nt | nt
CC(=Nc1cccc(C)c1)c1sc2ccccc2c1O | 1 | -1 | 26* | 1 | -1 | -3 | 19
CN(CCc1ccccn1)C1CC(=O)N(c2ccc(Cl)cc2)C1=O (stereo not given) | -9 | 5 | 80* | -2 | 2 | 1 | 16
Cc1ccc(S(=O)(=O)NN2C(=O)/C(=C/c3cccnc3)SC2=S)cc1 | nt | -13 | 31* | -11 | 3 | -14 | 13
CC(=O)c1cccc(N=c2scc(-c3ccc(S(=O)(=O)N4CCOCC4)cc3)n2CCO)c1 | -6 | -4 | 69* | 0 | -7 | 13 | -1
